The values below come from PubChem BioAssay (Tox21).

Inconclusive results are not listed. A number with no mark means an inactive call. Active and inactive are the calls of the source. Calls come from the whole dose curve; as a rule, active = well fitted inhibition curve with a large enough effect in the signal ratio in the repeat runs (not every such curve was filed as active); inconclusive = weak or mixed curves, or effect the other way; inactive = no such curve, though single readings can be large or run the other way; the % refers to the signal ratio.
% is set by controls: 0 for no effect and ±100 for the full control effect.

Sequence of Peroxisome proliferator-activated receptor delta (Homo sapiens) (Q03181 whole entry, looked up): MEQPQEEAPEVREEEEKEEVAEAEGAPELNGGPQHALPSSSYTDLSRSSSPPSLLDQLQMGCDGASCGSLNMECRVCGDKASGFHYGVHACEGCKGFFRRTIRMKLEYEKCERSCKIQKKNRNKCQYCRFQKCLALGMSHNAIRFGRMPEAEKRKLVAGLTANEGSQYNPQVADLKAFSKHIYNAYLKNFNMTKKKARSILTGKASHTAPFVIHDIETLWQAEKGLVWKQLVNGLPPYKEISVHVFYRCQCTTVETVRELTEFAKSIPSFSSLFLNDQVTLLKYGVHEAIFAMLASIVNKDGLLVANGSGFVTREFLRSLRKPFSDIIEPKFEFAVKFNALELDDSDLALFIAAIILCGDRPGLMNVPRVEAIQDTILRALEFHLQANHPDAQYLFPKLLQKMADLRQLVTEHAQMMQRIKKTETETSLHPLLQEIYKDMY

The assay addresses Peroxisome proliferator-activated receptor delta (Homo sapiens) (UniProt Q03181). The assay can be described thus: qHTS assay to identify small molecule antagonists of the peroxisome proliferator-activated receptor delta (PPARd) signaling pathway (AID 743215).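 Note: cells stimulated with agonist L165041 at 300 nM final during compound exposure.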 Particulars: HEK293H PPARd-UAS-bla, beta-lactamase FRET ratio, antagonist, 17 h; series mostly up to 62 µM; ratio activity, negative = inhibition: at the top concentration. An excerpt: U.S. Tox21 Program National Center for Advancing Translational Sciences [NCATS] NIH Chemical Genomics Center [NCGC] U.S. Environmental Protection Agency [EPA] National Institutes of Environmental Health Sciences [NIEHS] National Toxicology Program [NTP] U.S. Food and Drug Administration [FDA] Tox21 Assay Overview: The peroxisome proliferator-activated receptors (PPARs) are lipid-activated transcription factors of the nuclear receptor superfamily with three distinct subtypes namely PPAR alpha, PPAR delta (PPARd) and PPAR gamma. All these subtypes heterodimerizes with Retinoid X receptor (RXR) and have different physiological functions. […] To identify the compounds that inhibit PPAR-delta signaling, GeneBLAzer PPAR delta UAS-bla HEK293H cell line (Invitrogen, Carlsbad, CA, USA) containing a beta-lactamase reporter gene under the control of an Upstream Activator Sequence (UAS) was used to screen the Tox21 compound library.
Tox21 Assay Protocol Summary: PPARd-bla cells were dispensed at 3000 cells/5uL/well in 1536-well black wall/clear bottom plates using a Multidrop Combi (Thermo Fisher Scientific, Waltham, MA) dispenser. After the assay plates were incubated at 37 C and 5% CO2 for 5 h, 23 nL of compounds dissolved in DMSO, positive controls or DMSO only was transferred to the assay plate by a Pintool station (Kalypsys, San Diego, CA), followed by addition of 1ul L165041 (300 nM, final concentration in the wells). The assay plates were incubated at 37 C for 17 h, and then 1 uL of LiveBLAzerTM B/G FRET substrate was added using a Bioraptr Flying Reagent Dispenser (FRD) workstation (Beckman Coulter, Indianapolis, IN, USA). The assay plates were incubated at room temperature for 2 h and fluorescence intensity was measured by an Envision plate reader (PerkinElmer, Shelton, CT).
In general terms: Quantitative high-throughput screening tests each substance at several concentrations.
For `CCCCCCC=O`, the outcome was inactive.

On to `CC(C)CCCCCCCOC(=O)CCCCC(=O)OCCCCCCCC(C)C`, for which the result was inactive.

Take `Cc1ccc(C(C)C)c(O)c1`: the result was inactive.

`CC(=O)CCC=C(C)C`: the result was inactive.

As for `CC(C)(C)c1cc(Cc2cc(C(C)(C)C)c(O)c(C(C)(C)C)c2)cc(C(C)(C)C)c1O`, the outcome was inactive.

Consider `CC1(C)CC(N)CC(C)(CN)C1` (stereo not given), for which the outcome was inactive.

With `O=S(=O)(O)c1ccc(N=Nc2c(O)ccc3cc(S(=O)(=O)O)ccc23)cc1`, the result was inactive.

On to `C=Cc1ccc(C)cc1`, for which the result was inactive.

With `CCO[Si](CCCN)(OCC)OCC`, the “ratio activity, negative = inhibition” value was -6.23%.

On to `CCCCCCCCCCCCCCCCO`, for which the “ratio activity, negative = inhibition” value is 1.6%.

`O=C(OCC1CCC2OC2C1)C1CCC2OC2C1` (stereo not given): the result was inactive.

As for `CC(C)c1cccc(C(C)C)c1`, the outcome was inactive.

Consider `CN(C)c1ccc(O)c2c1C[C@H]1C[C@H]3[C@H](N(C)C)C(=O)C(C(N)=O)=C(O)[C@@]3(O)C(=O)C1=C2O`, for which the result was inactive.

For `CCCCOC(=O)c1ccc(N)cc1`, the result was inactive.

In the case of `CC(=O)c1ccc(O)cc1`, the “ratio activity, negative = inhibition” value is -0.067%.

For the molecule `CCCOC(=O)c1ccccc1`, the outcome was inactive.

Regarding `CCNC(=S)NCC`, the outcome was inactive.

Regarding `CN/C(=C\[N+](=O)[O-])NCCSCc1csc(CN(C)C)n1`, the outcome was inactive.

Turning to `O=[N+]([O-])c1ccc2nc[nH]c2c1`, the outcome was inactive.

`NC(=S)NNC(N)=S`: the outcome was inactive.

Regarding `CC1(C)NC(=O)NC1=O`, the result was inactive.

As for `CC(=O)OCc1ccco1`, the result was inactive.

With `COC(=O)c1cccnc1`, the outcome was inactive.

Consider `CC(C)CC(C)O` (stereo not given), for which the “ratio activity, negative = inhibition” value is -7.68%.

For the molecule `Clc1ccccn1`, the outcome was inactive.

Take `CCOC(=O)n1ccn(C)c1=S`: the outcome was inactive.

Turning to `O=c1[nH]cnc2[nH]ncc12`, the “ratio activity, negative = inhibition” value was -3.89% [at 80.4 µM].

In the case of `CCCCCCCCCCCC(=O)OC`, the result was inactive.

As for `COc1cc(OC)c(C(=O)CCCN2CCCC2)c(OC)c1`, the result was inactive.

Take `C=CC(C)CCCC(C)(C)O` (stereo not given): the result was inactive.

As for `CSc1ccc(Cl)cc1`, the “ratio activity, negative = inhibition” value was -8.68%.

As to `CC(=O)OC1CC(C)OC(C)O1` (stereo not given), the outcome was inactive.

In the case of `NCCCCCCN`, the outcome was inactive.

In the case of `COc1ccc(C)cc1N`, the outcome was inactive.

Turning to `Cc1ccc(S(=O)(=O)N=C=O)cc1`, the “ratio activity, negative = inhibition” value was -16%.

With `COCCCN`, the outcome was inactive.

For the molecule `COc1ccc(N)c(C)c1`, the outcome was inactive.

As to `CN(C)CCOC(=O)COc1ccc(Cl)cc1`, the outcome was inactive.

Take `CN(C)c1ccc(Cc2ccc(N(C)C)cc2)cc1`: the outcome was inactive.

In the case of `COc1ccccc1OCC(O)CO` (stereo not given), the result was inactive.
